Some targets named below: hnRNP-A3 (Homo sapiens, UniProt P51991); hnRNP-A1 (Homo sapiens, UniProt P09651); eIF3-delta (Homo sapiens, UniProt O75821); G3BP-1 (Homo sapiens, UniProt Q13283).
What all share (assay): protein domain microarray probed with biotinylated miRNA; Domain array: 20 mM Tris-HCl pH 7.4, 200 mM KCl, 0.2 mM EDTA, 0.05% NP40, 2 ug/ul heparin, overnight 4 C. ORF array: PBS pH 7.0 with RNase inhibitor, 100 ng RNA; high values mean tight binding
Holding throughout (details): ssRNA

A further experiment has as its target T1, DAZ4 (Homo sapiens, UniProt Q86SG3).
T1 sequence: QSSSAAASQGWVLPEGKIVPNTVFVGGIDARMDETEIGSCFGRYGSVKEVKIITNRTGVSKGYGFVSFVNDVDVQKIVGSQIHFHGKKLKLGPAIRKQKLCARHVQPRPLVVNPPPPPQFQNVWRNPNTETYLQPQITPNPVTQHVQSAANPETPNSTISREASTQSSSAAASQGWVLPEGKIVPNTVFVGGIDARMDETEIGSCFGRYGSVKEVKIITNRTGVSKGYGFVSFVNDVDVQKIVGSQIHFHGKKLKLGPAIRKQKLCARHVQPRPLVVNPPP

Another experiment has as its target T2, hnRNP-M(1-2) (Homo sapiens, UniProt P52272).
T2 sequence: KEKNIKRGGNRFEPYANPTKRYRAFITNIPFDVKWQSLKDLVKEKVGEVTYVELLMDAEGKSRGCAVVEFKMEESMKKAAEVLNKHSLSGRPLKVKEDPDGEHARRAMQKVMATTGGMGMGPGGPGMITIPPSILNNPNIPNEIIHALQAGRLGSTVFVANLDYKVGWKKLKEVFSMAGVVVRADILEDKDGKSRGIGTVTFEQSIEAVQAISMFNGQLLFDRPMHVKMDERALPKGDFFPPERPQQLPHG

The next experiment has as its target T3, LARP7(2) (Homo sapiens, UniProt Q4G0J3).
T3 sequence: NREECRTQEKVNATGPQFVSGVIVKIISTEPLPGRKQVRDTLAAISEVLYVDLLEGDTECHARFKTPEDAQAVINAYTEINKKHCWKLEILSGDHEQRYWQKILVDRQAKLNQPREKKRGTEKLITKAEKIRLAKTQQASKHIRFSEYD

Another experiment has as its target T4, hnRNP-R (Homo sapiens, UniProt O43390).
T4 sequence: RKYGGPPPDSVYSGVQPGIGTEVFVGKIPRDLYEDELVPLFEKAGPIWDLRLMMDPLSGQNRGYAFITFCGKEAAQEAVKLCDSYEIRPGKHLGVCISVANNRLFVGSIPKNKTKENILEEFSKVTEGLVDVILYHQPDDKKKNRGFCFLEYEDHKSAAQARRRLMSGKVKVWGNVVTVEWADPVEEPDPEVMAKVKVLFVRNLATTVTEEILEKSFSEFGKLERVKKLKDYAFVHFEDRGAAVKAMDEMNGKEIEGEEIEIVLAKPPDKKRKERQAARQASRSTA

Another experiment addresses T5, LKAP (Homo sapiens, UniProt Q9Y4F3).
T5 sequence: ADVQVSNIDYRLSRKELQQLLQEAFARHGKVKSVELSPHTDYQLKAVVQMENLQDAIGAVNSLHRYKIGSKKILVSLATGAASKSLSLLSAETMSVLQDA

The target in another experiment is T6, DAZ1 (Homo sapiens, UniProt Q9NQZ3).
T6 sequence: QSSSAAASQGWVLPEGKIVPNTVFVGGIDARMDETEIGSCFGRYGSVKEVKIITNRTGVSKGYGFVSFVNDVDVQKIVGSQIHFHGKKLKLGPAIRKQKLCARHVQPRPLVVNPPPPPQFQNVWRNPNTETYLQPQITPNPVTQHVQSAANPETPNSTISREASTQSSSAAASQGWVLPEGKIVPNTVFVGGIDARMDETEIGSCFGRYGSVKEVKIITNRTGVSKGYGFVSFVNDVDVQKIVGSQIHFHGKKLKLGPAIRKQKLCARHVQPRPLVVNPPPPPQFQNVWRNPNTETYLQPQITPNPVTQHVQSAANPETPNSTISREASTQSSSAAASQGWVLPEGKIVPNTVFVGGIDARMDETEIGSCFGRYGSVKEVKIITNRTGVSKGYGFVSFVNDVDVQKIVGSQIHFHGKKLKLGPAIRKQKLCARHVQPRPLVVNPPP

Chain of eIF3-delta (O75821 220-320, stated change not applied): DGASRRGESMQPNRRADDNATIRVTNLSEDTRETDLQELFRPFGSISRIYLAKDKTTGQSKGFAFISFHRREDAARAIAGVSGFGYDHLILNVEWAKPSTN
Chain of hnRNP-A3 (P51991 15-225): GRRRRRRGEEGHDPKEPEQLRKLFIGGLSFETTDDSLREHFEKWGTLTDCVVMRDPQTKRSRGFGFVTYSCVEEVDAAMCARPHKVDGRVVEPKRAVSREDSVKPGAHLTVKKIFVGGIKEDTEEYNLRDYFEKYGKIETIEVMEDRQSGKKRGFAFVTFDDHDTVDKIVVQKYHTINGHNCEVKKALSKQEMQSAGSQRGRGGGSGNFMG
Chain of G3BP-1 (Q13283 320-435): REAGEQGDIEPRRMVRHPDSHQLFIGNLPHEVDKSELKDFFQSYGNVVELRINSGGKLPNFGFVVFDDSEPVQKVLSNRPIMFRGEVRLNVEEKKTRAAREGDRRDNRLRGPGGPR
Chain of hnRNP-A1 (P09651 1-205): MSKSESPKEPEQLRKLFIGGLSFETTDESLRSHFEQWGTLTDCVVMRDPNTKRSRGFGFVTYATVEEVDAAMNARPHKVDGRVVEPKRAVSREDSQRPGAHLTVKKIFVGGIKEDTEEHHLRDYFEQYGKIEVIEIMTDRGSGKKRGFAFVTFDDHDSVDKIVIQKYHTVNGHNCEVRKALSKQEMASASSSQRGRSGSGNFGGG

CAGUGCAAUGAUGAAAGGGCAU: the binding signal in the experiment with DAZ4 stood at 178.74 ± 0.0495 fluorescence intensity; with hnRNP-M(1-2), 946.9 ± 2.02 fluorescence intensity; with hnRNP-A3 it was 1370 ± 25 fluorescence intensity; with LARP7(2) it was 288 ± 8.61 fluorescence intensity; with hnRNP-A1, 40.7 ± 3.35 fluorescence intensity; with eIF3-delta it was 113 ± 14 fluorescence intensity. Also, the binding signal with hnRNP-R is 113 ± 6.25 fluorescence intensity; in the experiment with LKAP, 37.5 ± 1.56 fluorescence intensity; with DAZ1, 153 ± 10.6 fluorescence intensity; in the experiment with G3BP-1 it was 1860 ± 70.5 fluorescence intensity.
Take UGAGGUAGUAGGUUGUGUGGUU: the binding signal with DAZ4 came out at 843.32 ± 0.516 fluorescence intensity; in the experiment with hnRNP-M(1-2), 1470 ± 31 fluorescence intensity; with hnRNP-A3 it was 1660 ± 31.6 fluorescence intensity; with LARP7(2) it was 632 ± 5.09 fluorescence intensity; with hnRNP-A1, 77.3 ± 27.2 fluorescence intensity; with eIF3-delta, 338 ± 7.23 fluorescence intensity. Moreover, the binding signal with hnRNP-R is 693 ± 1.68 fluorescence intensity; with LKAP it was 91.94 ± 0.665 fluorescence intensity; in the experiment with DAZ1, 709 ± 20.1 fluorescence intensity; with G3BP-1 it was 1380 ± 17 fluorescence intensity.
As for AGAGGUAGUAGGUUGCAUAGUU, the binding signal in the experiment with DAZ4 came out at 934 ± 29.1 fluorescence intensity; with hnRNP-M(1-2), 1710 ± 32.8 fluorescence intensity; with hnRNP-A3, 2440 ± 28.8 fluorescence intensity; in the experiment with LARP7(2) it was 400 ± 39.4 fluorescence intensity; with hnRNP-A1, 62.9 ± 11.7 fluorescence intensity; with eIF3-delta, 231 ± 8.61 fluorescence intensity. Moreover, the binding signal with hnRNP-R worked out at 362 ± 6.89 fluorescence intensity; with LKAP, 41.4 ± 3.31 fluorescence intensity; with DAZ1, 814 ± 10.2 fluorescence intensity; with G3BP-1, 1220 ± 45.7 fluorescence intensity.
As to UGAGGUAGUAGGUUGUAUGGUU, the binding signal with DAZ4 came to 778 ± 25.6 fluorescence intensity; in the experiment with hnRNP-M(1-2) it was 1452 ± 3.71 fluorescence intensity; in the experiment with hnRNP-A3 it was 1730 ± 33.6 fluorescence intensity; with LARP7(2), 511 ± 8.38 fluorescence intensity; in the experiment with hnRNP-A1, 74.6 ± 1.05 fluorescence intensity; with eIF3-delta, 262 ± 21.2 fluorescence intensity. Also, the binding signal with hnRNP-R turned out to be 666 ± 24.3 fluorescence intensity; with LKAP, 65.2 ± 2.55 fluorescence intensity; with DAZ1, 673 ± 9.53 fluorescence intensity; with G3BP-1, 1240 ± 13.5 fluorescence intensity.
On to UGAGGUAGUAGGUUGUAUAGUU, for which the binding signal with DAZ4 was 215 ± 41.8 fluorescence intensity; in the experiment with hnRNP-M(1-2), 581.3 ± 5.61 fluorescence intensity; with hnRNP-A3, 952 ± 63 fluorescence intensity; in the experiment with LARP7(2) it was 179 ± 11.7 fluorescence intensity; in the experiment with hnRNP-A1, 22 ± 6.92 fluorescence intensity; with eIF3-delta it was 80.4 ± 7.03 fluorescence intensity. For the same sequence, the binding signal with hnRNP-R amounted to 109 ± 5.8 fluorescence intensity; in the experiment with DAZ1, 193 ± 22.1 fluorescence intensity; with G3BP-1, 286 ± 21.3 fluorescence intensity.
On to UAGCUUAUCAGACUGAUGUUGA, for which the binding signal with DAZ4 was found to be 570 ± 34.9 fluorescence intensity; with hnRNP-M(1-2), 584 ± 19 fluorescence intensity; in the experiment with hnRNP-A3, 80.5 ± 23 fluorescence intensity; with LARP7(2) it was 66.2 ± 4.35 fluorescence intensity; with eIF3-delta it was 20.5 ± 2.47 fluorescence intensity; in the experiment with DAZ1, 550 ± 15.3 fluorescence intensity. This sequence also registered a binding signal in the experiment with G3BP-1 of 219 ± 29.7 fluorescence intensity.

For the origin of these results see PMC11574364.
